Screening results: PubChem, National Center for Advancing Translational Sciences (NCATS)
Pol eta inh = blocks human DNA polymerase eta activity; Q9Y253; recombinant Pol eta, fluorescent DNA replication assay; Potency, µM (doses to about 114 µM), most hits filed as inhibitors; 1.2% of 390,000 active; AID 588591
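Pol eta (10 nM) was preincubated with compounds for 15 min at room temperature, after which fluorescent replication substrate (50 nM final) was added to start the reaction. Fluorescence was read kinetically at 0 and 10 min.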
POLB inh = DNA polymerase beta (human) inhibition. Pol beta primer extension/strand displacement, fluorescence kinetic. Potency, µM (series often up to 114 µM), usual class: inhibitors. 1.3% of 340,000 active
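Curves were derived by four-parameter Hill fits of normalized qHTS data. The kinetic fluorescent primer-extension read was taken at 0 and 10 min after 50 nM substrate, following a 15 min room-temperature preincubation of 10 nM enzyme with compounds.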
POLK inh = DNA polymerase kappa (human) inhibition | Q9UBT6 | purified Pol kappa, fluorescent DNA synthesis assay, 10 min | Potency, µM (highest dose often 107 µM), usual class: inhibitors | 0.53% of 400,000 active
Target sequence (Q9UBT6 whole entry, looked up): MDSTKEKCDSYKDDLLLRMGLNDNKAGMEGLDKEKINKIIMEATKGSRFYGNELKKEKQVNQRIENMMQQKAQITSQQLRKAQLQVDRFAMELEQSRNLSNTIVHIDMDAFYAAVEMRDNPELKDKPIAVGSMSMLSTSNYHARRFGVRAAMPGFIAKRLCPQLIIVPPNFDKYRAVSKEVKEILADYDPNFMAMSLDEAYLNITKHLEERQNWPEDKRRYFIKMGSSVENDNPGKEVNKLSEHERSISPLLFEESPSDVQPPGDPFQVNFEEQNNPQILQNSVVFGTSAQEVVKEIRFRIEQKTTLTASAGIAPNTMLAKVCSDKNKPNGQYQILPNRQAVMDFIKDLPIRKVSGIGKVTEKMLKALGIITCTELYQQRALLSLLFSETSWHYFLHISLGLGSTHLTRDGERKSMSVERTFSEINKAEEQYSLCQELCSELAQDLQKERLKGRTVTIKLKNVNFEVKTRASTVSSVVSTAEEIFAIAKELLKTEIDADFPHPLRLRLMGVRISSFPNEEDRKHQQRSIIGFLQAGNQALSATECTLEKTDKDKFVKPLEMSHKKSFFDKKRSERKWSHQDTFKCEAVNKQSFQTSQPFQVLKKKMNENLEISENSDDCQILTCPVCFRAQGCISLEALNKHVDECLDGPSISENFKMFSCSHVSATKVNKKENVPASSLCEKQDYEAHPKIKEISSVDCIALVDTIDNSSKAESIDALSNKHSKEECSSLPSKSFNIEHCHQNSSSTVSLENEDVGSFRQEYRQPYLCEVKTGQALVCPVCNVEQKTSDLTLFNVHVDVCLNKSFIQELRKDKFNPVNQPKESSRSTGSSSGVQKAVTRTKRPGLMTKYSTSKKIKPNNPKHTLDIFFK
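Readout: fluorescence, taken kinetically at 0 and 10 min. Conditions: 10 nM Pol kappa, 15 min RT compound preincubation, 50 nM substrate final. Controls: enzyme-free buffer wells.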
WRN helicase inh = blocks human WRN helicase; WRN helicase unwinding, fluorescent forked duplex, kinetic; Potency, µM (top dose mostly 114 µM), usual class: inhibitors; AID 651768; Q14191; 0.46% of 360,000 active; note: nearly all actives have a fitted effect of over 55% in size
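Kinetic fluorescence helicase assay: unwinding of a quenched forked DNA duplex (100 nM final) with 2 mM ATP final raises red fluorescence (525/598 nm). Compounds sat 15 min at room temperature with 20 nM WRN beforehand.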
PI5P4K alpha inh = PI5P4K alpha (human) kinase inhibition | AID 652105 | PI5P4Kalpha enzyme, ADP-Glo luminescence, 60 min; active compounds read low | max response, % | 1.2% of 330,000 active; active = max response of -50% or lower; inconclusive = between -30% and -50%; inactive = -30% or higher; note: value at the top dose of about 77 µM
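Reactions run in 0.038 M HEPES pH 7.4, 0.28 mM EGTA, 0.1% CHAPS and 5% DMSO, with PI5P4Kalpha, substrate, compound and 5 microM ATP final, one hour at room temperature. Readout is ADP-Glo luminescence.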
POLI inh = blocks human DNA polymerase iota activity; Pol iota fluorescent replication assay, 10 min; Potency, µM (titrated, usually from 115 µM), actives largely listed as inhibitors; Q9UNA4; AID 588590; 1% of 390,000 active
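Pol iota at 10 nM preincubated 15 min with compounds at room temperature; reaction started with fluorescent substrate, 50 nM final. Fluorescence read kinetically at 0 and 10 min; buffer-only wells as negative control.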
Each line names hits and unclear results; the compound was inactive in the other large screens. Most compounds without a hit are left out; they make up all but 2.8% or so of the library. Unless noted, calls come from the whole dose curve; as a rule, active = well fitted curve in the direction sought with a large enough effect; inconclusive = small, poorly fitted or top-dose-only effect, or another doubt; inactive = no such curve, though single readings can be large; an effect the other way counts as inactive or inconclusive.

COc1ccc(/C(C)=N/Nc2cccc(C(=O)O)c2)cc1OC	Pol eta inh inconclusive
Cc1cccc(NC2=C(NC(=O)c3ccccc3)C(=O)c3ccccc3C2=O)c1	PI5P4K alpha inh -61.9, POLI inh inconclusive
CCOC(=O)/C(C#N)=C\c1cc(OC)c(OC)cc1[N+](=O)[O-]	PI5P4K alpha inh -70.2
CCOc1c(Br)cc(C(=O)N2CCCN(C)CC2)cc1OC	none
NS(=O)(=O)Nc1cccc2cccnc12	none (no result: Pol eta inh, POLB inh, WRN helicase inh, PI5P4K alpha inh)
CC(C)(C)c1cc[n+](CC(=O)Nc2cc(C(F)(F)F)ccc2N2CCOCC2)cc1	none
O=C(Nc1ccncc1)c1cc2ccccc2cc1O	POLI inh 7.9µM (no result: POLB inh)
O=[N+]([O-])c1cccnc1S(=O)(=O)c1ccccc1	none
CCOC(=O)[C@]12CCCC=C1N(Cc1cccc3ccccc13)C(=O)[C@H](CC(=O)NCCc1ccccc1OC)C2	none (no result: Pol eta inh, POLB inh, POLK inh, POLI inh)
O=C(CSc1nc(NS(=O)(=O)c2ccccc2)cc(=O)[nH]1)Nc1ccc(Cl)cc1	POLB inh 20µM, POLK inh 44.7µM, WRN helicase inh inconclusive, PI5P4K alpha inh inconclusive, POLI inh 15.8µM
Cn1nc2sc3ccccc3n2c(=O)c1=O	none
Cc1ccc(C(C(=O)NC2CCCCC2)N(C)Cc2ccccc2)cc1 (stereo unspecified)	none (no result: WRN helicase inh, PI5P4K alpha inh)
CCOC(=O)n1cc(-c2cnc(CNC(=O)C(C)(c3ccccc3)c3ccccc3)o2)c2ccccc21	POLB inh inconclusive
CN(C(=O)CSc1n[nH]c(=O)[nH]c1=O)c1ccccc1	none (no result: POLB inh)
O=C(OCC(=O)N1CCN(c2ccccc2)CC1)c1ccc(Cl)nc1	none (no result: POLB inh)
CC1(C(=O)NS(=O)(=O)c2ccc(Cl)s2)CCN1C(=O)c1ccccc1CCc1ccccc1 (stereo unspecified)	none (no result: Pol eta inh, POLB inh, POLK inh, POLI inh)
CCCc1ccc(O)c(N=Cc2cc(Br)cc(OCC)c2O)c1	POLB inh 20µM, WRN helicase inh inconclusive, POLI inh inconclusive
O=C(COC(=O)c1ccc2ncsc2c1)NC(=O)C1CCCCC1	POLI inh 71µM (no result: Pol eta inh, POLB inh, WRN helicase inh, PI5P4K alpha inh)
O=C(Sc1n[nH]c(=O)[nH]c1=O)c1ccccc1	WRN helicase inh 18µM, PI5P4K alpha inh -74, POLI inh inconclusive (no result: POLB inh)
Cc1ccc(-n2nc(-c3ccco3)cc2C(=O)O)cc1	Pol eta inh 14µM, POLB inh inconclusive, POLK inh inconclusive, WRN helicase inh 45µM, PI5P4K alpha inh -51, POLI inh 18µM
CSc1sccc1/C=N/O	none
Nc1c(S(=O)(=O)O)cc(Nc2ccc(Nc3nc(Cl)nc(Nc4ccc(S(=O)(=O)O)cc4)n3)c(S(=O)(=O)O)c2)c2c1C(=O)c1ccccc1C2=O	Pol eta inh 0.63µM, POLB inh 1.1µM, POLK inh 2.7µM, POLI inh 1.6µM (no result: WRN helicase inh, PI5P4K alpha inh)
COc1cccc(CNC(=O)Cn2c(=O)ccc3cc(S(=O)(=O)N4CCCC4)ccc32)c1	none (no result: WRN helicase inh, PI5P4K alpha inh)
CC(C)(C)OC(=O)C[C@H]1C/C=C\C[C@@H](CC(=O)N(CCO)Cc2ccccc2)C(=O)NC[C@@H](c2ccccc2)OC1=O	none (no result: POLB inh)
COc1ccccc1C(CNC(=O)C(C)Oc1ccc(Br)cc1)N1CCCC1 (stereo unspecified)	none (no result: POLB inh)
O=C(O)C(S)[C@@H](S)C(=O)O (stereo partly specified)	POLK inh 22µM (no result: Pol eta inh, POLB inh, WRN helicase inh, PI5P4K alpha inh, POLI inh)
N#C/C(=N\Nc1cccc([N+](=O)[O-])c1)C(=O)c1ccc(Br)cc1	Pol eta inh 79µM, WRN helicase inh inconclusive, POLI inh inconclusive
Cc1cc(C)nc(N/N=C/c2ccccc2OCc2ccccc2)n1	none
O=C(OCC(=O)N1CCN(c2ccccc2)CC1)c1ccc2ncsc2c1	Pol eta inh inconclusive, POLB inh 89µM, POLI inh inconclusive
CC[n+]1ccc(/C=C2\Sc3ccccc3N2CCCS(=O)(=O)[O-])c2ccccc21	POLB inh 11µM, POLK inh inconclusive
CC(=O)c1c(CC(=O)O)[nH]n(-c2nc3ccccc3s2)c1=O	Pol eta inh 50µM, POLB inh 32µM, POLK inh inconclusive, WRN helicase inh inconclusive, POLI inh inconclusive (no result: PI5P4K alpha inh)
Cc1ccn2c(=O)nc(SCC(=O)c3ccccc3)nc2c1	Pol eta inh 20µM, WRN helicase inh inconclusive, PI5P4K alpha inh -62, POLI inh 45µM (no result: POLB inh)
Cc1ccc(C(=O)Oc2coc(CSc3nnc(NC(=O)c4cccs4)s3)cc2=O)cc1	Pol eta inh inconclusive, POLB inh 25.1µM, POLK inh inconclusive, PI5P4K alpha inh inconclusive, POLI inh inconclusive
COc1ccc2ccccc2c1/C=N/NC(=O)c1sc(N)c(C#N)c1C	PI5P4K alpha inh -76.2
C=CCNC(=O)CSc1nnc(C(CC)N(C)C)n1C1CCCCC1 (stereo unspecified)	none
Cc1ccnc(NS(=O)(=O)c2ccc(NC(=O)Cc3cccs3)cc2)n1	Pol eta inh 2.51µM, POLB inh 20µM, POLK inh 31.6µM, WRN helicase inh 39.8µM, PI5P4K alpha inh -83.0, POLI inh 14.1µM
CCCn1cc(S(=O)(=O)CC(=O)Nc2ccc(OCC)cc2)c2ccccc21	POLB inh 89.1µM
CCC(CO)Oc1cc(NC(=O)c2ccc(N)cc2)c2ncn(C(C)C)c2c1 (stereo unspecified)	Pol eta inh 89µM, POLI inh inconclusive (no result: POLB inh)
O=S(=O)(/N=S1\CC=CCN1S(=O)(=O)c1ccccc1)c1ccccc1 (stereo unspecified)	WRN helicase inh 8.91µM, PI5P4K alpha inh -50.4, POLI inh 28.2µM (no result: POLB inh)
O=C(NC1=C(Nc2ccc(Cl)cc2)C(=O)c2ccccc2C1=O)c1ccccc1	POLB inh inconclusive, PI5P4K alpha inh inconclusive
c1coc(-c2ccnc(-n3cccc3)n2)c1	none
Cc1cc(/C=N/NC(=O)c2cccc(N(C)C)c2)c(C)n1-c1cc(C(=O)O)cc(C(=O)O)c1	Pol eta inh 20µM, POLB inh 18µM, POLK inh 32µM, WRN helicase inh inconclusive, PI5P4K alpha inh inconclusive, POLI inh 10µM
Cc1ccc(C(=O)N/C(=C\c2ccc(Cl)cc2)C(=O)NC2CCCCC2)cc1	none (no result: WRN helicase inh, PI5P4K alpha inh)
O=C(O)COc1ccccc1/C=C1\SC(=Nc2ccc(F)cc2)N(c2ccc(F)cc2)C1=O	Pol eta inh 56.2µM
COc1ccccc1NC(=O)Nc1nc(CC(=O)Nc2cccc(F)c2)cs1	none (no result: POLB inh)
Cc1ccc(NC(=O)COC(=O)c2ccc3c(c2)NC(=O)C2CCCN32)cc1 (stereo unspecified)	POLI inh 7.94µM (no result: PI5P4K alpha inh)
Cc1ccn2c(=O)nc(SCC(=O)N3CCN(c4ccccc4)CC3)nc2c1	Pol eta inh 20µM, PI5P4K alpha inh inconclusive, POLI inh 50µM (no result: POLB inh)
